# Shown is part of a subset that was picked to be rich in hits.
# Dicer inh – inhibitors of human Dicer processing of pre-microRNA | Q9UPY3 | cat-ELCCA pre-miR-21 Dicer processing, chemiluminescence; active compounds read high | z-score at 25 µM | actives 6% (n = 47,000); in the data active = z-score above about 3, passing the limit was not always enough;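 note: higher signal means more uncleaved substrate so more Dicer inhibition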
# Hits are given with their value; . = inactive; ! = not confirmed by another sample.
SMILES,Dicer inh
Fc1ccc(Nc2nc(-c3ccncc3)cs2)cc1,.
COCCOc1ncc(NC(=O)CSCC(=O)O)cc1C(F)(F)F,.
O=C1/C(=C/c2cccs2)Cc2ccccc21,.
O=C(O)CCC12CC3CC(CC(O)(C3)C1)C2,.
O=c1c2ccccc2cnn1-c1cc(Cl)ccc1Cl,.
Fc1ccccc1Cc1cn2cc(-c3ccccc3)nc2s1,.
COC(=O)C1=C(C)NC2=C(C(=O)CC(c3ccccc3OC)C2)C1c1cccc(OC)c1OC (centres undefined),.
CCN1CCN(c2oc(COc3ccc(Cl)cc3)nc2C#N)CC1,.
O=C1CC(c2ccc3c(c2)OCO3)c2c(n[nH]c2-c2ccc(Cl)cc2)N1 (centres undefined),.
Cc1nc2ccc(Cc3ccc4nc(C)[nH]c4c3)cc2[nH]1,5
COC(=O)c1cc(S(=O)(=O)N(C)C2CCCCC2)oc1C,.
Cn1c(=O)cc(N2CCOCC2)c2c(=O)n(-c3ccccc3)c(=O)n(-c3ccccc3)c21,.
CSc1ccc(C2Nc3ccccc3NC3=C2C(=O)CC(c2ccc4c(c2)OCO4)C3)cc1 (centres undefined),4.6
N/C(=N/OC(=O)Nc1ccc(Cl)cc1)c1csc([N+](=O)[O-])c1,5
COc1ccc(S(=O)(=O)N2CCN(S(=O)(=O)c3ccc4ccccc4c3)CC2)cc1,.
CCCc1c(C)c(C#N)c2nc3ccccc3n2c1NCCCn1ccnc1,.
Cc1cc(C)nc(SCC(=O)Nc2ncc3c(n2)CCCC3=O)n1,.
Cc1ccc(-c2cn3c4ccccc4nc3n2CCO)cc1,.
CC1=C(C(=O)OCC2CCCO2)C(c2cccc(Br)c2)C2=C(CC(C)(C)CC2=O)N1 (centres undefined),.
Cc1c(-c2ccnc(=S)[nH]2)sc2nc(C(F)(F)F)nn12,.
Cc1ccc(C2/C(=C(\O)c3ccc(S(=O)(=O)N(C)C)cc3)C(=O)C(=O)N2CCN(C)C)cc1 (centres undefined),.
CS(=O)(=NC(=O)Nc1ccc(Cl)cc1)c1ccc(Cl)cc1 (centres undefined),.
CCNc1nc(N)c(C(=O)c2ccc(F)cc2)s1,.
O=C1SC(Nc2ccc(F)cc2)C(=O)N1c1ccccc1 (centres undefined),.
NC(/C=C/c1cc(C(F)(F)F)cc(C(F)(F)F)c1)=N\OC(=O)c1c(F)cccc1F,.
SMILES,Dicer inh
c1cc(-c2nc3ccccc3o2)cc(-c2nc3ccccc3o2)c1,.
Cc1csc(-c2cn(C(C)C)c(=O)n(Cc3ccccc3)c2=O)n1,.
O=C(c1cccc(Cl)c1)N(Cc1cccs1)C1CCS(=O)(=O)C1 (centres undefined),.
Cc1cccc2c(=O)c(C(=O)O)c[nH]c12,.
CC(C)(C)OC(=O)NC1CCN(C(=O)Nc2ccc(F)cc2F)CC1,.
Cc1ccc(C)c(C(Nc2ccccn2)c2ccc3cccnc3c2O)c1 (centres undefined),.
COc1cc(C2N3CCCN2CC3)ccc1OCc1ccccc1 (centres undefined),.
O=C(CSc1ncc(C(F)(F)F)cc1C(F)(F)F)Nc1ccc(Cl)cc1Cl,.
O=C(NCc1ccccc1)NCc1ccccc1,3.64
O=C(Nc1nnc(COc2ccc(Cl)cc2)s1)c1ccco1,4
CN(C)C(=O)n1c(SCc2ccccc2)nnc1-c1ccc(C(C)(C)C)cc1,.
Nc1nc(Cc2cc3ccccc3[nH]2)nc(NC2CCCCC2)n1,4
CCOC(=O)C(NCc1ccccn1)(NC(=O)c1ccccc1Cl)C(F)(F)F (centres undefined),.
C=CCN1CCc2c(cc(O)c(O)c2Br)[C@@H](c2ccccc2)C1,.
CCOc1ccc(S(=O)(=O)Nc2ccc3oc(C)c(C(=O)OCCOC)c3c2)cc1,.
CCc1nnc2sc(-c3ccc(N)cc3)nn12,3.38
CCOC(CN(C(=O)c1ccc(F)cc1)c1ccc(F)cc1)OCC,.
O=C(O)c1cccc2cccc(-c3cccc4cccc(C(=O)O)c34)c12,.
C=CCNC(=O)c1cccc2c1-c1ccccc1C2=O,.
CN(NS(=O)(=O)c1ccc(Cl)c(Cl)c1)c1cccc(F)c1C#N,3.6
CCN(CC)c1ncnc2sc(-c3ccccc3)cc12,.
NC(=O)c1cc[n+](CC2=C(C(=O)O)N3C(=O)[C@@H](NC(=O)[C@@H](c4ccccc4)S(=O)(=O)[O-])[C@H]3SC2)cc1,3.7!
Cc1ccc(N2C(=O)SC(Nc3ccc(C(=O)O)cc3)C2=O)cc1 (centres undefined),5.36
CN1CCN(C(c2ccccc2)c2ccccc2)CC1,.
COc1ccc(C2C(C(=O)OC3CCCCC3)=C(C)NC3=C2C(=O)CC(C)(C)C3)cc1O (centres undefined),.
SMILES,Dicer inh
Cc1ccc(C)c(C2Nc3ccccc3NC3=C2C(=O)CC(c2cccs2)C3)c1 (centres undefined),3.37
N#C/C(=C\NCc1cc(C(F)(F)F)cc(C(F)(F)F)c1)S(=O)(=O)c1ccc(Cl)c(Cl)c1,.
Cc1cc(C)n2nc(C(=O)N3CCOCC3)nc2n1,4.44
CC(C)C(=O)N1c2ccccc2C(N(C(=O)C(C)C)c2ccccc2)CC1C (centres undefined),.
CC(=O)c1csc(Nc2ccccc2Cl)n1,.
Cc1cc(N)n2ncc(-c3ccccc3)c2n1,.
CCOC(=O)CCCSc1nc(N)c2c3c(sc2n1)CCCC3,3.13
CCOC(=O)N1CCc2c(sc3[nH]c(=O)n(-c4cccc(Cl)c4)c(=O)c23)C1,.
CCOC(=O)c1c(S(=O)(=O)Nc2cccc([N+](=O)[O-])c2)c(-c2ccccc2)n(-c2ccccc2)c1C,.
CCNC(=O)C(CC(C)C)NC(=O)OC(C)(C)C (centres undefined),.
CC12CN3CC(C)(CN(C1)C3c1ccc(F)cc1)C2 (centres undefined),.
Nc1ccc(-c2cn3c(n2)SCC3)cc1,.
Cc1c(CCO)c(=O)n2c([nH]c3ccccc32)c1C#N,.
Cc1ccc2ccc(C(Nc3ccccn3)c3cccc(Br)c3)c(O)c2n1 (centres undefined),.
O=c1oc2ccccc2n1Cc1ccc(Cl)cc1,.
CC(=O)N1CCC(NC(=O)Oc2ccc(Cl)cc2)CC1,.
Cc1ccc(N2C(=O)SC(Nc3ccc(C(=O)O)cc3)C2=O)cc1C (centres undefined),.
COc1ccc(Cl)cc1N1C(=O)C2C(c3ccccc3)OC3(C(=O)c4ccccc4C3=O)C2C1=O (centres undefined),4.06
CCOC(=O)CSc1n[nH]c(CN2c3ccccc3Sc3ccccc32)n1,.
O=S(=O)(c1ccc2ccccc2c1)N1CCCCC1,.
COCCOC(=O)C1=C(C)NC2=C(C(=O)CC(c3ccccc3)C2)C1c1cccc(OC)c1OC (centres undefined),7.2
CC(C)(C#CC(O)(c1ccccc1)c1ccccc1)N1CCCCC1,.
CCOC(=O)c1sc(/S(C)=N/C(=O)Nc2ccccc2Cl)c2c1CCC=C2 (centres undefined),.
O=C1c2ccccc2S(=O)(=O)N1Cc1cccc2ccccc12,.
Cc1cc2nc(-c3cc4cc(Cl)cc(Cl)c4oc3=O)[nH]c2cc1C,4.7
SMILES,Dicer inh
Cc1cc(C)n2ncc(-c3ccc(Cl)cc3)c2n1,3.9
NS(=O)(=O)c1ccc(Cl)cc1Sc1ccccc1C(=O)O,.
CC(=O)Nc1ccc(S(=O)(=O)N(c2ccc(C(F)(F)F)cc2)S(=O)(=O)c2ccc(NC(C)=O)cc2)cc1,.
COc1ccc(OC)c(S(=O)(=O)/N=C/N(C)C)c1,.
CCOc1cccc(C2NC(=O)c3c(sc4c3CCN(C)C4)N2)c1O (centres undefined),.
OCCN1CCN(CCCN2c3ccccc3Sc3ccc(Cl)cc32)CC1,.
Oc1[nH]c2ccccc2c1N=Nc1nnc(-c2ccccc2)c(-c2ccccc2)n1,.
CCOC(=O)C1=C(C)NC2=C(C(=O)c3ccccc32)C1c1cccc(OC)c1 (centres undefined),.
OC(CNC1CCc2ccccc21)COc1ccc(-c2csnn2)cc1 (centres undefined),.
COc1ccccc1-n1cnc2cc(NCc3ccncc3)ccc21,5.3

# Screens (PubChem)
